Consider seven molecules from ChEMBL document CHEMBL1961873, “Compounds: GSK PKIS; Assays: Nanosyn kinase panel” (2012).

In general, inhibition refers to the relative decrease from the control value, in per cent.

Assay [1] addresses T1, Ephrin type-B receptor 2 (Homo sapiens) (UniProt P29323).
T1 sequence (whole entry): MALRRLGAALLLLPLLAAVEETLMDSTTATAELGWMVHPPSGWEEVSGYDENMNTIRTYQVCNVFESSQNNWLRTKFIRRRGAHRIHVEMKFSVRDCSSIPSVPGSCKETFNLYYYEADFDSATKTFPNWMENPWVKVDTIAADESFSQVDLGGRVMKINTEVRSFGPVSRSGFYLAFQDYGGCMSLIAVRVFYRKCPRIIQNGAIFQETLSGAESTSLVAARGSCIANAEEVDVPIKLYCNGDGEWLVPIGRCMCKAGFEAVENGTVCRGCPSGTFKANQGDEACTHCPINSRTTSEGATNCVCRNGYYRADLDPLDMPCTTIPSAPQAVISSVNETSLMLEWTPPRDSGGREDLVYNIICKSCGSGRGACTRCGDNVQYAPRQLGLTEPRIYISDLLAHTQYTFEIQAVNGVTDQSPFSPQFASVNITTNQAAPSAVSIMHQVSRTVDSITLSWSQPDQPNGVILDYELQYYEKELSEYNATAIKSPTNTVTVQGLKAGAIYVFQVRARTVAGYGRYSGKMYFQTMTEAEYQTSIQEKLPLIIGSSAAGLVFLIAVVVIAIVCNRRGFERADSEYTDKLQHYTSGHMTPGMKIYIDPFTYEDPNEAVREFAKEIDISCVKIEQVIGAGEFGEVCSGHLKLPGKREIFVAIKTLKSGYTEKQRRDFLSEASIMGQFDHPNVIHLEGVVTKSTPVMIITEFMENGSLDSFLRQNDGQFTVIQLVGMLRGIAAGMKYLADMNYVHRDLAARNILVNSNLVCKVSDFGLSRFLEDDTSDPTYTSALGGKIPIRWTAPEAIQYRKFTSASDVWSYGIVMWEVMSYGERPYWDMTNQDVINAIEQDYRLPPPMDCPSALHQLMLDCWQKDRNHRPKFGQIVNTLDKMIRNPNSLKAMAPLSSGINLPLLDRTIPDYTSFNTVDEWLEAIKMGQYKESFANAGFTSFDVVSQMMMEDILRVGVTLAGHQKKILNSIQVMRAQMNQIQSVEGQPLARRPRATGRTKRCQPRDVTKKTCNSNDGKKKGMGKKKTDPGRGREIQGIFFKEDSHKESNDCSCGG
Conditions: at 1 µM.

Assay [2] has as its target T2, Ephrin type-B receptor 3 (Homo sapiens) (UniProt P54753).
T2 sequence (whole entry): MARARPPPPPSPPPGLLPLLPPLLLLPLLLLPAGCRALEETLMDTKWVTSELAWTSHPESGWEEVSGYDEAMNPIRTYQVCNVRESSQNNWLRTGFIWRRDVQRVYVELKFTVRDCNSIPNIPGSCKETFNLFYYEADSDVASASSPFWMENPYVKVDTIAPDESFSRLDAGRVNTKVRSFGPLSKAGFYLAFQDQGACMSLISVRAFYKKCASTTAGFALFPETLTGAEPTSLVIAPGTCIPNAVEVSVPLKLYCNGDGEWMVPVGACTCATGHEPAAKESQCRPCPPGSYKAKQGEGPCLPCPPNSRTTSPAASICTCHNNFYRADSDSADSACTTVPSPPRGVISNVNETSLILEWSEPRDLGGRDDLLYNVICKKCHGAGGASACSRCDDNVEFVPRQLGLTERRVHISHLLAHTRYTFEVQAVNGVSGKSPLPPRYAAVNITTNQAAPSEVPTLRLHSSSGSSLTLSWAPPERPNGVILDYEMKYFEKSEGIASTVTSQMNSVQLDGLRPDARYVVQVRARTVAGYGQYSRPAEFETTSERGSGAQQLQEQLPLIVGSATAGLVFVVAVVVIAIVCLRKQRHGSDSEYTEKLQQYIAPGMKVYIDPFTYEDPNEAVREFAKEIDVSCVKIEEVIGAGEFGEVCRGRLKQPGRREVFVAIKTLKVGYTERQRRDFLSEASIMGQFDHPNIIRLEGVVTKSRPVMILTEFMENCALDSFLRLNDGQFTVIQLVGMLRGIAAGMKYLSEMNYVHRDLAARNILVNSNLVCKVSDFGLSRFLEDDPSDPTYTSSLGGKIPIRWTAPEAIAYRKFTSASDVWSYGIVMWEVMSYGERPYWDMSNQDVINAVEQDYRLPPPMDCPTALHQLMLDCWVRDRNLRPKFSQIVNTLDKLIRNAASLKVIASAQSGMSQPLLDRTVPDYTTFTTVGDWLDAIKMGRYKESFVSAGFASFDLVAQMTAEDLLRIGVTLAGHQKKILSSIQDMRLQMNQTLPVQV
Conditions: at 0.1 µM.

Assay [3] has as its target T2, Ephrin type-B receptor 3 (Homo sapiens). Conditions: at 1 µM.
For assay [4], the target named is T3, Ephrin type-B receptor 4 (Homo sapiens) (UniProt P54760).
T3 sequence (whole entry): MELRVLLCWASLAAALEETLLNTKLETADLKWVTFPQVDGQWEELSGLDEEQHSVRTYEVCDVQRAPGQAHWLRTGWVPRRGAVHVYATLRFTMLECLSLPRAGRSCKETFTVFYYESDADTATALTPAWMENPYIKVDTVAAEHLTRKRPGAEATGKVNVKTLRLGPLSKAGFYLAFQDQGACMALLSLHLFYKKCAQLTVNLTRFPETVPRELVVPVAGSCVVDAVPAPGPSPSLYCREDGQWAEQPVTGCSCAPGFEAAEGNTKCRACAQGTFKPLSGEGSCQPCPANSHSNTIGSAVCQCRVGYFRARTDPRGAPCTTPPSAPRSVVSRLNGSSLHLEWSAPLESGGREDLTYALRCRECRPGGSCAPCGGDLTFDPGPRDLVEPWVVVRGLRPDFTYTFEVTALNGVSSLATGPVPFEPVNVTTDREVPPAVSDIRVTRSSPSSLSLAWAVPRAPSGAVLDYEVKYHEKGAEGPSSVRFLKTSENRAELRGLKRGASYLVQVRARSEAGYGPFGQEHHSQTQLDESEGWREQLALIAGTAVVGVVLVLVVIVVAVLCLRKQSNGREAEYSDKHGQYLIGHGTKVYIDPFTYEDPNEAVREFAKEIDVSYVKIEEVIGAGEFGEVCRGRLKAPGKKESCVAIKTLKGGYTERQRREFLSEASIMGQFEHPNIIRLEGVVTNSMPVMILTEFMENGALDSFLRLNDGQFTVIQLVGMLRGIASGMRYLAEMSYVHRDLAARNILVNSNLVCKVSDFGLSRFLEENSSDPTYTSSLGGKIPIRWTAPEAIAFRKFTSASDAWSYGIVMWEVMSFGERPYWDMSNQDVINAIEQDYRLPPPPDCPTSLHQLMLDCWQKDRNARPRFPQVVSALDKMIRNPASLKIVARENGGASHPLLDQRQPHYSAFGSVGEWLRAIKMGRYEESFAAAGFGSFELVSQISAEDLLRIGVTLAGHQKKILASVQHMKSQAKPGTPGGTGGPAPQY
The following applies: at 0.1 µM.

For assay [5], the target named is T3, Ephrin type-B receptor 4 (Homo sapiens). The following applies: at 1 µM.
Assay [6] addresses Receptor tyrosine-protein kinase erbB-2 (Homo sapiens) (UniProt P04626). Conditions: at 0.1 µM.
For assay [7] the target is unchanged. The following applies: at 1 µM.
Assay [8] concerns the target Receptor tyrosine-protein kinase erbB-4 (Homo sapiens) (UniProt Q15303). The following applies: at 0.1 µM.
Assay [9] has the same target. Conditions: at 1 µM.
Assay [10] deals with Tyrosine-protein kinase Fer (Homo sapiens) (UniProt P16591). Conditions: at 0.1 µM.
Assay [11] shares this target. The following applies: at 1 µM.
In assay [12] the target is Tyrosine-protein kinase Fes/Fps (Homo sapiens) (UniProt P07332). Conditions: at 0.1 µM.
Assay [13] has the same target. The following applies: at 1 µM.
The target of assay [14] is Fibroblast growth factor receptor 1 (Homo sapiens) (UniProt P11362). The following applies: at 0.1 µM.
The target is the same in assay [15]. Conditions: at 1 µM.
Assay [16] addresses Fibroblast growth factor receptor 2 (Homo sapiens) (UniProt P21802). Conditions: at 0.1 µM.
For assay [17] the target is unchanged. Conditions: at 1 µM.
Assay [18] concerns the target Fibroblast growth factor receptor 3 (Homo sapiens) (UniProt P22607). The following applies: at 0.1 µM.
The target is the same in assay [19]. The following applies: at 1 µM.
In assay [20] the target is Fibroblast growth factor receptor 4 (Homo sapiens) (UniProt P22455). Conditions: at 0.1 µM.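 Also: values are mean percent inhibition of FGFR4.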
Sequence of Fibroblast growth factor receptor 4 (Homo sapiens) (P22455 22-802 limits assumed): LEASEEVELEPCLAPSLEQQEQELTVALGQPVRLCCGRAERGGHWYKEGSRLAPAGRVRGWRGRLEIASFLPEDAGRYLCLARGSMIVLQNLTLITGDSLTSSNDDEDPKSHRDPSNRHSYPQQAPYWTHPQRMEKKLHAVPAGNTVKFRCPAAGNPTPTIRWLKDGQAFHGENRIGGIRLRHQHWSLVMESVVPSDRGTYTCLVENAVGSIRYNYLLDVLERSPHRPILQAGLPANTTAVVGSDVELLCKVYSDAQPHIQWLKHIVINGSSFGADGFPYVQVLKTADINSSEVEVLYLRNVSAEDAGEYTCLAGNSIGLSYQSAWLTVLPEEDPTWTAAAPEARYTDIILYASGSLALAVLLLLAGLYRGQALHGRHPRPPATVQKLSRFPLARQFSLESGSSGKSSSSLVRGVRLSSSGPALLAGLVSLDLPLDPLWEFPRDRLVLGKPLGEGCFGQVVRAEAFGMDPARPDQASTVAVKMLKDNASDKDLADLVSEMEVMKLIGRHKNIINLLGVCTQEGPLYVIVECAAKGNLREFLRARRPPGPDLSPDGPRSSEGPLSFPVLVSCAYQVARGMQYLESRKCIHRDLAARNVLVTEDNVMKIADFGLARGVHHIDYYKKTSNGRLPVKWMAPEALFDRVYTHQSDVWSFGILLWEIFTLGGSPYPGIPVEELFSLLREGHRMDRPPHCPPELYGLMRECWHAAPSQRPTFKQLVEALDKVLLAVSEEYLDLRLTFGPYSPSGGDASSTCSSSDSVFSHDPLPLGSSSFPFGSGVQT

Sequence of Receptor tyrosine-protein kinase erbB-2 (Homo sapiens) (P04626 whole entry): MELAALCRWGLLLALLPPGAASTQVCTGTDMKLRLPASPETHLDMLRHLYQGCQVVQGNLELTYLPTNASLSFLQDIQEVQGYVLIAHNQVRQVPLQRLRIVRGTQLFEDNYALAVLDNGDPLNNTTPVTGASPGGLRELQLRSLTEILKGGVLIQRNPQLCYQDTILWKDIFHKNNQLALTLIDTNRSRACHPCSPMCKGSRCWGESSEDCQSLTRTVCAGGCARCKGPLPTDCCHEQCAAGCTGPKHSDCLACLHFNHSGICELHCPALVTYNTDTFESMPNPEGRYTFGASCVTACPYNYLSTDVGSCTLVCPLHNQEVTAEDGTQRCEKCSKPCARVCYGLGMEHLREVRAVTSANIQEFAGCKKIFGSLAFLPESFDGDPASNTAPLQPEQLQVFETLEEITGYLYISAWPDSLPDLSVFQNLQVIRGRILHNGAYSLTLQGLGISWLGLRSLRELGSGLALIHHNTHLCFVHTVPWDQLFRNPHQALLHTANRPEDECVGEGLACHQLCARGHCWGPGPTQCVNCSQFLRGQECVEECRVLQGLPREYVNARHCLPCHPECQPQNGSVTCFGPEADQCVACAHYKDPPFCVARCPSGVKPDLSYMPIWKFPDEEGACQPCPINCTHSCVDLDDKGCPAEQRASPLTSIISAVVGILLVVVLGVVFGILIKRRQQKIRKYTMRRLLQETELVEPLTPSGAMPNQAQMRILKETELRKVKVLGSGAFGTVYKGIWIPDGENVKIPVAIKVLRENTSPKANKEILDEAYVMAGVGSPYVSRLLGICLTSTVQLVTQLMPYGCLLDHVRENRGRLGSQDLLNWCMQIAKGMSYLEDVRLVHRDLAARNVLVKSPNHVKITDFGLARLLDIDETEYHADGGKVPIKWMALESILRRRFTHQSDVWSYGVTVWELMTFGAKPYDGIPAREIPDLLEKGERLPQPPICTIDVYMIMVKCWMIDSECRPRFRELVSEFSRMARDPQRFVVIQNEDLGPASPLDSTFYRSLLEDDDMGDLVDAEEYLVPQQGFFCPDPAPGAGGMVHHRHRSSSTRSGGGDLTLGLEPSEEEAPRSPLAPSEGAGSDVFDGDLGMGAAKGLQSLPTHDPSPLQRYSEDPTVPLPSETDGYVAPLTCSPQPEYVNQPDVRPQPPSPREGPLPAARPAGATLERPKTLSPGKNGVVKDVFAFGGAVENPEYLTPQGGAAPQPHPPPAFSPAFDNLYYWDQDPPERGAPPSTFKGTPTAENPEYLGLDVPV
Sequence of Fibroblast growth factor receptor 2 (Homo sapiens) (P21802 22-821 limits assumed): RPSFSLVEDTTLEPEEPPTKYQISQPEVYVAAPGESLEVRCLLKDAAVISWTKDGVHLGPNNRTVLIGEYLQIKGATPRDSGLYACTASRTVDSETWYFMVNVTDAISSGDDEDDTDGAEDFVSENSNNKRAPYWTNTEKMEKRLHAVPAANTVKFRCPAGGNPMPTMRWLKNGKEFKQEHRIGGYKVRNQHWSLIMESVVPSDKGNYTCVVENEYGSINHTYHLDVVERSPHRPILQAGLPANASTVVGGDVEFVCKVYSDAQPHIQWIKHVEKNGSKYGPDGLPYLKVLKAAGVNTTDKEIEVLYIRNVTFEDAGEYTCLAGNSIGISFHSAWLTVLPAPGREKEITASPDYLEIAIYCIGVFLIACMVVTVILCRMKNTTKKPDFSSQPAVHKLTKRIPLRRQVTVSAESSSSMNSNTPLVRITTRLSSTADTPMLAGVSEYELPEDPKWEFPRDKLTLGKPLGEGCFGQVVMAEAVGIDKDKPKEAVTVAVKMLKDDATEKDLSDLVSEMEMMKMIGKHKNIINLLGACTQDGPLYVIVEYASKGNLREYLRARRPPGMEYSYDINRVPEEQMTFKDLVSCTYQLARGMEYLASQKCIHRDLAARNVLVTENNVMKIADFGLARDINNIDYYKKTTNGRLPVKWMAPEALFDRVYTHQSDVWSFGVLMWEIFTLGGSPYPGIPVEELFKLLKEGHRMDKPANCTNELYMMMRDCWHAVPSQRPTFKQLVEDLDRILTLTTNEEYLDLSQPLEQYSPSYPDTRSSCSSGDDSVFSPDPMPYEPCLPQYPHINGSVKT
Sequence of Receptor tyrosine-protein kinase erbB-4 (Homo sapiens) (Q15303 whole entry): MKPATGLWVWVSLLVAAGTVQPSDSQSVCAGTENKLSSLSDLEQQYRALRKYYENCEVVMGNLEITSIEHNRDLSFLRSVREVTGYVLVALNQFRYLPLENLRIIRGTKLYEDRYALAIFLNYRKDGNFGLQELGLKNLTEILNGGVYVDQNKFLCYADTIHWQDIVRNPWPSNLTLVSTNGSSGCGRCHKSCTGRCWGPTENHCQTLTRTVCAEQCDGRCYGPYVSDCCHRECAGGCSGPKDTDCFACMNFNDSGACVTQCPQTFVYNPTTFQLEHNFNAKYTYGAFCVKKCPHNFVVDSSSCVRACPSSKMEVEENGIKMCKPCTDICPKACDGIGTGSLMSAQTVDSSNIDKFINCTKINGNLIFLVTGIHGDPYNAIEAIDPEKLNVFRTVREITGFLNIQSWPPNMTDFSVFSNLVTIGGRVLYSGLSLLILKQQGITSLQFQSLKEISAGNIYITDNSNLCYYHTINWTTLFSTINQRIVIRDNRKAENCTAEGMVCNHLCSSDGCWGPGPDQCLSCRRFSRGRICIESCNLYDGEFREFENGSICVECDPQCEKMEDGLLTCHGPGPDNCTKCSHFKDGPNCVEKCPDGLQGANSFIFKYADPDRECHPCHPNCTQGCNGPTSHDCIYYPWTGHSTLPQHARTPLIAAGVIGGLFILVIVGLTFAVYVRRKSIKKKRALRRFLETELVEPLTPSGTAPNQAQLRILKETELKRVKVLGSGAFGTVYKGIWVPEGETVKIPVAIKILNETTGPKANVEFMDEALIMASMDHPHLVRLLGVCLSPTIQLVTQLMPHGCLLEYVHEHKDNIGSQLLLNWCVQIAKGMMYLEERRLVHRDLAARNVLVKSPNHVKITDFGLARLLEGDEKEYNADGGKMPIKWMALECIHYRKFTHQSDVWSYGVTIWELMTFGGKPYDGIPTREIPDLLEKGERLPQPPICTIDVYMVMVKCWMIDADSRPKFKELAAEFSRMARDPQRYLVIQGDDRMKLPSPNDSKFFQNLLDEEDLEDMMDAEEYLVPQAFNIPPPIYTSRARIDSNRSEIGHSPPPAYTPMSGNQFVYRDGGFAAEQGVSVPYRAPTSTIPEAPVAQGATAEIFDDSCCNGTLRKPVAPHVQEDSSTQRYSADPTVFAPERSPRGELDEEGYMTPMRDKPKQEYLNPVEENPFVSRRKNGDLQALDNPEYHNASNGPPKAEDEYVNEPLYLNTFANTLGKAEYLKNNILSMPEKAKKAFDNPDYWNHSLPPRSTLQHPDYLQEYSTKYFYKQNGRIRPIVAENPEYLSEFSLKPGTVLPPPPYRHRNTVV
Sequence of Fibroblast growth factor receptor 3 (Homo sapiens) (P22607 23-806 limits assumed): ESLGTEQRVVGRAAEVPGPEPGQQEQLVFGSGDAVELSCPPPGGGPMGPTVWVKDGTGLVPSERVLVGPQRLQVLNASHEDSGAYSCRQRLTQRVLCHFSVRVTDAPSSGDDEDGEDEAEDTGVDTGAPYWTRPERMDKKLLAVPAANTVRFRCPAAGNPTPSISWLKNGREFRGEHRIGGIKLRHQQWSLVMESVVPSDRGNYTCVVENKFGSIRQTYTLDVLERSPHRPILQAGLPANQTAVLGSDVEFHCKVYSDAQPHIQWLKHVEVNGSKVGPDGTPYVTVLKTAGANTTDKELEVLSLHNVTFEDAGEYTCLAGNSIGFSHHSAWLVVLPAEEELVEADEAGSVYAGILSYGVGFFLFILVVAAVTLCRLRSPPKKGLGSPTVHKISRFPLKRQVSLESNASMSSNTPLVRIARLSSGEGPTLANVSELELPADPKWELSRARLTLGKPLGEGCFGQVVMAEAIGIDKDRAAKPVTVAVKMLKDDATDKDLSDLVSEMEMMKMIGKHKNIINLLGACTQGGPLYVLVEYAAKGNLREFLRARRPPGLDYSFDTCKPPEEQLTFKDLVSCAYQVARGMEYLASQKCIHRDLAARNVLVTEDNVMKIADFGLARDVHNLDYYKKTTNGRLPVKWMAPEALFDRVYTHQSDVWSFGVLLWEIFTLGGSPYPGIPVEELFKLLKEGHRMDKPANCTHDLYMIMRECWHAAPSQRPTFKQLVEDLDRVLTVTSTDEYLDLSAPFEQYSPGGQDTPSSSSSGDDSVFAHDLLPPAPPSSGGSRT

Regarding `CS(=O)(=O)CCNCc1ccc(-c2ccc3ncnc(Nc4ccc(OCc5ccccc5)c(Cl)c4)c3c2)o1`, the inhibition in assay [1] is 11.5%; in assay [2], -0.46%; in assay [3], 2.9%; in assay [4], 1.93%; in assay [5], 2.4%; in [6], 21.5%. Besides, the inhibition is 69.5% in assay [7]; 59.8% in [8]; 88.1% in [9]; 4.02% in [10]; 10.4% in [11]; 0.53% in assay [12]. Also, the inhibition was determined as 0.08% in assay [13]; 0.78% in assay [14]; 3.71% in assay [15]; 0.57% in [16]; 5.46% in [17]; 2.05% in [18]. The inhibition was 4.98% in [19] and -0.26% in [20].

With `NCc1ccc(-c2nc(-c3ccc(Cl)c(O)c3)c(-c3ccncc3)[nH]2)cc1`, the inhibition in assay [1] was 8.63%; in assay [2] it was 5.47%; in assay [3], 12.8%; in assay [4] it was 3.82%; in [5] it was 9.77%; in assay [6] it was -0.58%. In addition, the inhibition is -0.9% in assay [7]; 11.1% in [8]; 28.9% in assay [9]; 0.8% in [10]; 2.5% in assay [11]; 0.2% in [12]. The inhibition in [13] is 1.79%; in assay [14], -0.32%; in assay [15], 1.38%; in [16] it was -0.38%; in assay [17], 6.76%; in assay [18], 0.23%. In addition, the values for the inhibition in [19] and in assay [20] were 5.11% and -5.87%, respectively.

For the molecule `CCn1c(-c2nonc2N)nc2c(C#CC(C)(C)O)nc(OC[C@@H](N)c3ccccc3)cc21`, the inhibition was 12.1% in assay [1]; 0.34% in assay [2]; -0.22% in assay [3]; -2.4% in assay [4]; 1.73% in [5]; -1.67% in assay [6]. For the same molecule, the inhibition in assay [7] is -0.37%; in [8], -4.79%; in assay [9], -4.06%; in [11], 4.88%; in [12], -0.53%; in assay [13], 5.13%. In addition, the inhibition in assay [14] is -3.47%; in assay [15], 5.43%; in assay [16] it was -3.01%; in [17], 0.85%; in [18] it was -1.33%; in assay [19] it was -0.5%. Further, the inhibition in [20] worked out at 2.3%.

As to `CCn1c(-c2nonc2N)nc2ccncc21`, the inhibition in assay [2] is 2.91%; in assay [3] it was -1.68%; in assay [4], -0.26%; in [5], 0.27%; in assay [6] it was 0.8%; in assay [7], -4.21%. Further, the inhibition in [8] came out at 7.5%; in assay [9] it was 9.71%; in assay [10], 2.5%; in assay [11], 0.13%; in [12] it was 0.83%; in [13] it was 1.98%. In addition, the inhibition is 0.47% in [14]; -1.46% in assay [15]; -0.14% in [16]; 4.73% in [17]; 0.49% in assay [18]; 0.64% in assay [19]. Also, in [20], the inhibition was -8.14%.

Turning to `CCn1c(-c2nonc2N)nc2cncc(C(=O)N3CC[C@H](N)C3)c21`, the inhibition in [1] was found to be 6.1%; in assay [2] it was 6.62%; in [3], 4.88%; in assay [4], 6.15%; in [5], 2.54%; in assay [6], 4.24%. The inhibition in assay [7] came to 7.27%; in assay [8], 13.3%; in assay [9], 17.8%; in assay [10] it was 1.22%; in assay [11], 3.76%; in assay [12], 2.6%. Moreover, the inhibition was 2.26% in assay [13]; 0.26% in assay [14]; 1.87% in [15]; 2.48% in assay [16]; 4.96% in assay [17]; 3.72% in [18]. Besides, the inhibition was 2.58% in assay [19] and -6.25% in assay [20].

With `COc1cc(C=NNc2ncnc3c2cnn3-c2ccccc2)ccc1O`, the inhibition in assay [1] is 18.2%; in [2], 3.59%; in assay [3] it was -2.55%; in [4], 2.58%; in [5] it was 9.64%; in [6], 1.75%. In addition, the inhibition in [7] was -2.49%; in assay [8], 3.71%; in [9], 6.51%; in [10] it was -3.39%; in assay [11], 4.88%; in assay [12] it was 2.59%. The inhibition in assay [13] amounted to 4.03%; in [14] it was 1.01%; in assay [15], 3.72%; in [16], 3%; in assay [17], 9.48%; in [18] it was 2.91%. Also, the inhibition in assay [19] amounted to 7.58%; in [20], 4.25%.

`CN1CCC(C(=O)Nc2n[nH]c3nnc(-c4ccccc4)cc23)CC1`: the inhibition was determined as 3.41% in assay [1]; 6.23% in assay [2]; 4.08% in assay [3]; 2.18% in [4]; 1.12% in assay [5]; 5.08% in [6]. Moreover, the inhibition in [7] came to 14.2%; in assay [8], 17.7%; in [9] it was 24.2%; in assay [10] it was 3.91%; in assay [11], 5.92%; in assay [12], 3.95%. The inhibition was 3.43% in [13]; 5.69% in assay [14]; 4.3% in assay [15]; 5.82% in [16]; 5.58% in assay [17]; 5.57% in assay [18]. Further, the inhibition was 4.99% in [19] and -8.44% in assay [20].
